Measurements reported in PubChem BioAssay AID1527 (The Scripps Research Institute Molecular Screening Center, 2009).
Hit rate of the full screen: of about 290,000 compounds, about 2,600 (0.9%) were called active. The sample as a whole holds a higher share of actives than the screen did. Unmarked numbers belong to inactive results.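 How the source made its calls: active means inhibition above the mean of all tested compounds plus 3 SD, cutoff set per screening run (cut at about 7.5% in these data); inactive means the rest.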

The compounds below were run on VIM-2 metallo-beta-lactamase (Pseudomonas aeruginosa) (assay: inhibition of VIM-2 nitrocefin hydrolysis – biochemical, epi-absorbance readout, Pseudomonas aeruginosa enzyme, primary screen (AID 1527;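 further: red hydrolysis product quenches plate fluorescence so inhibitors raise well fluorescence; 0% = enzyme with DMSO and 100% = DMSO without enzyme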)). Details: purified VIM-2, nitrocefin hydrolysis, epi-absorbance fluorescence; at 5.6 µM; hits give high values.

Going from `Fc1ccc(N2CCN(Cc3ccc4c(c3)OCO4)CC2)cc1` to `O=C(Cc1ccccc1[N+](=O)[O-])N1CCN(Cc2ccc3c(c2)OCO3)CC1`, the inhibition rises from -2.76% to 1.82%.

First: CC(=O)c1c(C)n(C(C)C)c2ccc(O)cc12
Second: CNC(=O)O/N=C(\N)Cc1csc2ccc(Cl)cc12
The inhibition of the first is lower: -2.19% for the first, -0.28% for the second.

Going from `COc1cc2nc(N3CCN(C(=O)[C@@H]4CCCO4)CC3)nc(N)c2cc1OC` to `CCN1CCN(C(=O)Cc2coc3cc(C)cc(C)c23)CC1`, the inhibition falls from -2.29% to -5.4%.

Compared with `CCOC(=O)C1(CCc2ccccc2)CCN(Cc2ccco2)CC1`, `COc1ccc(-n2c(-c3ccccc3)nc3ccccc3c2=O)cc1` is lower in inhibition: -1.92% for the first, -3.17% for the second.

Going from `O=C(N/N=C/c1c(O)n(C2CC2)c(=S)[nH]c1=O)c1ccccc1Cl` to `Cc1cc2ccccn2c1C(C[N+](=O)[O-])c1c(F)cccc1Cl` (stereo not given), the inhibition rises from -1.56% to 0.92%.

First: CN(C)CC1CCCCC1OC(=O)c1ccc(Cl)c(Cl)c1 (stereo not given)
Second: COCCNC(=O)CN1C2CCC1CC(O)(c1cccnc1)C2 (stereo not given)
The inhibition of the first is higher: 0.42% for the first, -2.88% for the second.

In the case of `Cc1cc(=O)oc2c(C)c(OCC(=O)N3CCN(Cc4ccc5c(c4)OCO5)CC3)ccc12`, the inhibition is reported as 41.5% (active).
With `Cc1cc(OCc2cc(C(=O)O)oc2C)c2c3c(c(=O)oc2c1)CCCC3` the inhibition was 56.6% (active).
`COC(=O)COc1cc(C)cc2oc(=O)c3c(c12)CCCC3` was tested, and the inhibition was 8.38% (active).
